We go through four compounds from PubChem BioAssay (EPA / NIEHS).

Broadly, the AC50 is the midpoint of the concentration-response curve, whichever way the signal moves.

Test [1] can be described thus: CEETOX_H295R_PROG: CeeTox H295R High-throughput Steroidogenesis Assay for Progesterone (PROG) (AID 2283442).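 On AC50: human H295R adrenal cells primed with 10 µM forskolin before dosing; progesterone secreted into medium by H295R cells measured by HPLC-MS/MS.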 The following applies: actives raise or lower the signal. The procedure, abridged: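 Steps: seed H295R cells and let them adhere overnight; prime 48 h with 10 uM forskolin; dose with compound in DMSO at 0.1% final for 48 h; extract medium steroids with MTBE; measure progesterone by LC-MS/MS. MTT viability was run in the same wells.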

Read-out in test [2]: Tumor necrosis factor receptor superfamily member 6 (Homo sapiens) (UniProt P25445)
Put plainly: LTEA_HepaRG_FAS: Life Technologies and Expression Analysis (LTEA) Assay for Fas cell surface death receptor (FAS) using HepaRG (AID 2283447). The note with it: mRNA level, 48 h; actives raise or lower the signal. The method in brief: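 Differentiated HepaRG cells in serum-free induction medium were exposed 48 h to 8 half-log concentrations up to 100 uM in 0.5% DMSO, in duplicate. FAS mRNA was measured by qRT-PCR normalised to ACTB, GAPDH and POLR2A; bidirectional fit versus DMSO.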

Read-out in test [3]: Fatty acid synthase (Homo sapiens) (UniProt P49327)
In words: LTEA_HepaRG_FASN: Life Technologies and Expression Analysis (LTEA) Assay for Fatty Acid Synthase (FASN) using HepaRG (AID 2283448).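 On AC50: differentiated human HepaRG liver cells in serum-free induction medium.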 The note with it: mRNA level, 48 h; actives raise or lower the signal. The procedure, abridged: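 HepaRG, 48 h exposure, 8-pt half-log series top 100 uM, 0.5% DMSO vehicle, duplicates. Readout: FASN transcript by Fluidigm qRT-PCR; housekeeping-normalized; bidirectional curve fit vs DMSO baseline.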

Read-out in test [4]: Cyclin D2 (CCND2), CCND2 (gene 894)
In words: LTEA_HepaRG_CCND2: Life Technologies and Expression Analysis (LTEA) Assay for Cyclin D2 (CCND2) using HepaRG (AID 2283449).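 Further: CCND2 transcript measured by TaqMan qRT-PCR and normalised to three housekeeping genes.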 The following applies: mRNA level, 48 h; actives raise or lower the signal. The method in brief:
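HepaRG, 48 h dosing, 8-pt half-log curve from 100 uM, 0.5% DMSO; duplicate wells. Readout: CCND2 transcript by microfluidic qRT-PCR, housekeeping-normalised; bidirectional fit vs DMSO baseline.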

Read-out in test [5]: Cyclin Dependent Kinase Inhibitor 1A (CDKN1A), CDKN1A (gene 1026)
In words: LTEA_HepaRG_CDKN1A: Life Technologies and Expression Analysis (LTEA) Assay for Cyclin Dependent Kinase Inhibitor 1A (CDKN1A) using HepaRG (AID 2283450). The following applies: mRNA level, 48 h; actives raise or lower the signal. The procedure, abridged: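 Read-out is CDKN1A mRNA by TaqMan qRT-PCR, normalized to three housekeeping genes and fitted in both directions against the DMSO baseline. Human HepaRG cells were treated 48 h with test chemicals up to 100 uM in half-log steps, 0.5% DMSO.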

Read-out in test [6]: Cyclin D1 (CCND1), CCND1 (gene 595)
In words: LTEA_HepaRG_CCND1: Life Technologies and Expression Analysis (LTEA) Assay for Cyclin D1 (CCND1) using HepaRG (AID 2283451). The following applies: mRNA level, 48 h; actives raise or lower the signal. The procedure, abridged:
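HepaRG plated 48 h, medium switched to serum-free induction medium, chemicals added in duplicate (top 100 uM, half-log steps, 0.5% DMSO) for 48 h, cells lysed, RNA measured by TaqMan qRT-PCR.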

Read-out in test [7]: catalase (CAT), CAT (gene 847)
Put plainly: LTEA_HepaRG_CAT: Life Technologies and Expression Analysis (LTEA) Assay for catalase (CAT) using HepaRG (AID 2283452). The following applies: mRNA level, 48 h; actives raise or lower the signal. The procedure, abridged:
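HepaRG cells in serum-free induction medium, 0.5% DMSO vehicle, exposed 48 h in duplicate over 8 half-log concentrations from 100 uM. CAT mRNA measured by qRT-PCR, normalized to ACTB, GAPDH, POLR2A; bidirectional fit versus DMSO.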

Read-out in test [8]: flavin-containing dimethylaniline monooxygenases 3 (FMO3), FMO3 (gene 2328)
In words: LTEA_HepaRG_FMO3: Life Technologies and Expression Analysis (LTEA) Assay for flavin-containing dimethylaniline monooxygenases 3 (FMO3) using HepaRG (AID 2283453). The following applies: mRNA level, 48 h; actives raise or lower the signal. The method in brief:
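Eight-point concentration-response in serum-free HepaRG cultures (top 100 uM, 0.5% DMSO, 48 h). Read-out: FMO3 mRNA level normalized to three endogenous control genes, fitted bidirectionally versus vehicle.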

Read-out in test [9]: Cytochrome P450 (CYP1A1), CYP1A1 (gene 1543)
Put plainly: LTEA_HepaRG_CYP1A1: Life Technologies and Expression Analysis (LTEA) Assay for Cytochrome P450 (CYP1A1) using HepaRG (AID 2283454). The following applies: mRNA level, 48 h; actives raise or lower the signal. The method in brief:
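HepaRG, 48 h post-plating switched to serum-free induction medium; 8-pt conc-response (top 100 uM, half-log, 0.5% DMSO), duplicates, 48 h. Lysis in RLT, TaqMan qRT-PCR for CYP1A1; gain or loss vs DMSO.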

Read-out in test [10]: CFLAR gene, CFLAR (gene 8837)
In words: LTEA_HepaRG_CFLAR: Life Technologies and Expression Analysis (LTEA) Assay for CFLAR gene using HepaRG (AID 2283455). The note with it: mRNA level, 48 h; actives raise or lower the signal. The method in brief:
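qRT-PCR read-out (Fluidigm/TaqMan) of CFLAR mRNA, normalized to three housekeeping genes, in differentiated human HepaRG cells after 48 h chemical exposure; 8-point half-log series from 100 uM in 0.5% DMSO; bidirectional curve fitting versus DMSO.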

Read-out in test [11]: Forkhead box O1 (FOXO1), FOXO1 (gene 2308)
In words: LTEA_HepaRG_FOXO1: Life Technologies and Expression Analysis (LTEA) Assay for Forkhead box O1 (FOXO1) using HepaRG (AID 2283456). The following applies: mRNA level, 48 h; actives raise or lower the signal. The procedure, abridged: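 HepaRG, 48 h exposure, 8-pt half-log series from 100 uM in 0.5% DMSO, duplicates; Fluidigm qRT-PCR mRNA, housekeeping-normalised; bidirectional fit vs DMSO baseline.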

Read-out in test [12]: growth arrest and DNA damage 45 (GADD45A), GADD45A (gene 1647)
Put plainly: LTEA_HepaRG_GADD45A: Life Technologies and Expression Analysis (LTEA) Assay for growth arrest and DNA damage 45 (GADD45A) using HepaRG (AID 2283458). The note with it: mRNA level, 48 h; actives raise or lower the signal. The method in brief:
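HepaRG, 48 h exposure, 8 conc. (top 100 uM, half-log steps), 0.5% DMSO vehicle, duplicates. Read-out: qRT-PCR mRNA level, housekeeping-normalized (ACTB/GAPDH/POLR2A). Curves fit bidirectionally vs DMSO baseline.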

Read-out in test [13]: Forkhead box O3 (FOXO3), FOXO3 (gene 2309)
In words: LTEA_HepaRG_FOXO3: Life Technologies and Expression Analysis (LTEA) Assay for Forkhead box O3 (FOXO3) using HepaRG (AID 2283459). The note with it: mRNA level, 48 h; actives raise or lower the signal. The procedure, abridged: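 qRT-PCR readout of FOXO3 transcript, normalized to three housekeeping genes (ACTB, GAPDH, POLR2A); gain or loss fitted against 0.5% DMSO vehicle. HepaRG cells, 48 h chemical exposure, 8-point half-log series, top 100 uM.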

Read-out in test [14]: ABC Transporter (ABCB1), ABCB1 (gene 5243)
In words: LTEA_HepaRG_ABCB1: Life Technologies and Expression Analysis (LTEA) Assay for ABC Transporter (ABCB1) using HepaRG (AID 2283460). The following applies: mRNA level, 48 h; actives raise or lower the signal. The method in brief: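 HepaRG, 48 h exposure, 8-pt half-log series from 100 uM, 0.5% DMSO vehicle, duplicates. Readout: ABCB1 transcript by Fluidigm TaqMan qRT-PCR, housekeeping-normalized; bidirectional curve fit vs DMSO baseline.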

Read-out in test [15]: growth arrest and DNA damage 45 (GADD45B), GADD45B (gene 4616)
In words: LTEA_HepaRG_GADD45B: Life Technologies and Expression Analysis (LTEA) Assay for growth arrest and DNA damage 45 (GADD45B) using HepaRG (AID 2283461). The note with it: mRNA level, 48 h; actives raise or lower the signal. The procedure, abridged: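 HepaRG, ~100,000 cells/well, 48 h plating; serum-free induction medium; cpd 100 uM top, half-log x8, 0.5% DMSO, duplicate, 48 h; lysis in RLT, RNA isolation, qRT-PCR; norm ACTB/GAPDH/POLR2A; bidirectional fit vs DMSO.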

Read-out in test [16]: ABC Transporter (ABCC3), ABCC3 (gene 8714)
In words: LTEA_HepaRG_ABCC3: Life Technologies and Expression Analysis (LTEA) Assay for ABC Transporter (ABCC3) using HepaRG (AID 2283462). The note with it: mRNA level, 48 h; actives raise or lower the signal. The procedure, abridged: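 Human HepaRG, 48 h dosing, 8-pt half-log series from 100 uM, 0.5% DMSO vehicle, duplicates. ABCC3 mRNA by TaqMan qRT-PCR, housekeeping-normalized; bidirectional curve fit vs DMSO.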

Read-out in test [17]: ABC Transporter (ABCB11), ABCB11 (gene 8647)
Put plainly: LTEA_HepaRG_ABCB11: Life Technologies and Expression Analysis (LTEA) Assay for ABC Transporter (ABCB11) using HepaRG (AID 2283463). The following applies: mRNA level, 48 h; actives raise or lower the signal. The method in brief:
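HepaRG, 48 h exposure, 8-pt half-log CRC top 100 uM, 0.5% DMSO vehicle, duplicates. Readout: TaqMan qRT-PCR of ABCB11 mRNA, housekeeping-normalized (ACTB/GAPDH/POLR2A). Bidirectional fit vs DMSO baseline.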

Read-out in test [18]: Broad substrate specificity ATP-binding cassette transporter ABCG2 (Homo sapiens) (UniProt Q9UNQ0)
In words: LTEA_HepaRG_ABCG2: Life Technologies and Expression Analysis (LTEA) Assay for ABC Transporter (ABCG2) using HepaRG (AID 2283465). The following applies: mRNA level, 48 h; actives raise or lower the signal. The method in brief: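 HepaRG, 48 h exposure, 8-pt half-log series from 100 uM, 0.5% DMSO vehicle, duplicates. Readout: ABCG2 transcript by qRT-PCR (Fluidigm array), housekeeping-normalized; bidirectional curve fit relative to DMSO baseline.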

Read-out in test [19]: ABC Transporter (ABCC2), ABCC2 (gene 1244)
In words: LTEA_HepaRG_ABCC2: Life Technologies and Expression Analysis (LTEA) Assay for ABC Transporter (ABCC2) using HepaRG (AID 2283464). The following applies: mRNA level, 48 h; actives raise or lower the signal. The method in brief: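 HepaRG, 48 h post-plating; serum-free induction medium; cpd 8-pt, 100 uM top, half-log, 0.5% DMSO, duplicate, 48 h. Readout: ABCC2 mRNA by qRT-PCR, norm. ACTB/GAPDH/POLR2A. Bidirectional fit vs DMSO baseline.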

The source made the active and inactive calls. How the source made its calls: active means hit-call score of the fitted dose curve at least 0.9, where 1 is the maximum; inactive means score below 0.9.

Broad substrate specificity ATP-binding cassette transporter ABCG2 (Homo sapiens), sequence (Q9UNQ0 whole entry, looked up): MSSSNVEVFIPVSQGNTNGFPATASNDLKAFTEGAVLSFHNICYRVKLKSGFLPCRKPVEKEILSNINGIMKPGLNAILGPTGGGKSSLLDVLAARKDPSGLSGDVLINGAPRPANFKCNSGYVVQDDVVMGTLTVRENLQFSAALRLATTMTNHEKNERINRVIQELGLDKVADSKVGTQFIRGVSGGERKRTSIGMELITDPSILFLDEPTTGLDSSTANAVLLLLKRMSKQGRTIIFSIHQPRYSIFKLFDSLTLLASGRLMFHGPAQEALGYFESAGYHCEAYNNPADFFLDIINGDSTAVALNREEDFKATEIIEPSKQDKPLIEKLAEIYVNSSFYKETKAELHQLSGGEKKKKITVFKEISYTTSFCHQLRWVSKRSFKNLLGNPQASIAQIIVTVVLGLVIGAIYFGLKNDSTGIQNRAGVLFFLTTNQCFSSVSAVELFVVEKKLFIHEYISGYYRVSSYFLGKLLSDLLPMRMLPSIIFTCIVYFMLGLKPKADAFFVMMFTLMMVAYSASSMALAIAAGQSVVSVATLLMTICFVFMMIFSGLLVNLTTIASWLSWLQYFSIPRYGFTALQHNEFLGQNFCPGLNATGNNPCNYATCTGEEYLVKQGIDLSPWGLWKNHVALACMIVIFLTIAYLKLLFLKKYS
Fatty acid synthase (Homo sapiens), sequence (P49327 whole entry, looked up): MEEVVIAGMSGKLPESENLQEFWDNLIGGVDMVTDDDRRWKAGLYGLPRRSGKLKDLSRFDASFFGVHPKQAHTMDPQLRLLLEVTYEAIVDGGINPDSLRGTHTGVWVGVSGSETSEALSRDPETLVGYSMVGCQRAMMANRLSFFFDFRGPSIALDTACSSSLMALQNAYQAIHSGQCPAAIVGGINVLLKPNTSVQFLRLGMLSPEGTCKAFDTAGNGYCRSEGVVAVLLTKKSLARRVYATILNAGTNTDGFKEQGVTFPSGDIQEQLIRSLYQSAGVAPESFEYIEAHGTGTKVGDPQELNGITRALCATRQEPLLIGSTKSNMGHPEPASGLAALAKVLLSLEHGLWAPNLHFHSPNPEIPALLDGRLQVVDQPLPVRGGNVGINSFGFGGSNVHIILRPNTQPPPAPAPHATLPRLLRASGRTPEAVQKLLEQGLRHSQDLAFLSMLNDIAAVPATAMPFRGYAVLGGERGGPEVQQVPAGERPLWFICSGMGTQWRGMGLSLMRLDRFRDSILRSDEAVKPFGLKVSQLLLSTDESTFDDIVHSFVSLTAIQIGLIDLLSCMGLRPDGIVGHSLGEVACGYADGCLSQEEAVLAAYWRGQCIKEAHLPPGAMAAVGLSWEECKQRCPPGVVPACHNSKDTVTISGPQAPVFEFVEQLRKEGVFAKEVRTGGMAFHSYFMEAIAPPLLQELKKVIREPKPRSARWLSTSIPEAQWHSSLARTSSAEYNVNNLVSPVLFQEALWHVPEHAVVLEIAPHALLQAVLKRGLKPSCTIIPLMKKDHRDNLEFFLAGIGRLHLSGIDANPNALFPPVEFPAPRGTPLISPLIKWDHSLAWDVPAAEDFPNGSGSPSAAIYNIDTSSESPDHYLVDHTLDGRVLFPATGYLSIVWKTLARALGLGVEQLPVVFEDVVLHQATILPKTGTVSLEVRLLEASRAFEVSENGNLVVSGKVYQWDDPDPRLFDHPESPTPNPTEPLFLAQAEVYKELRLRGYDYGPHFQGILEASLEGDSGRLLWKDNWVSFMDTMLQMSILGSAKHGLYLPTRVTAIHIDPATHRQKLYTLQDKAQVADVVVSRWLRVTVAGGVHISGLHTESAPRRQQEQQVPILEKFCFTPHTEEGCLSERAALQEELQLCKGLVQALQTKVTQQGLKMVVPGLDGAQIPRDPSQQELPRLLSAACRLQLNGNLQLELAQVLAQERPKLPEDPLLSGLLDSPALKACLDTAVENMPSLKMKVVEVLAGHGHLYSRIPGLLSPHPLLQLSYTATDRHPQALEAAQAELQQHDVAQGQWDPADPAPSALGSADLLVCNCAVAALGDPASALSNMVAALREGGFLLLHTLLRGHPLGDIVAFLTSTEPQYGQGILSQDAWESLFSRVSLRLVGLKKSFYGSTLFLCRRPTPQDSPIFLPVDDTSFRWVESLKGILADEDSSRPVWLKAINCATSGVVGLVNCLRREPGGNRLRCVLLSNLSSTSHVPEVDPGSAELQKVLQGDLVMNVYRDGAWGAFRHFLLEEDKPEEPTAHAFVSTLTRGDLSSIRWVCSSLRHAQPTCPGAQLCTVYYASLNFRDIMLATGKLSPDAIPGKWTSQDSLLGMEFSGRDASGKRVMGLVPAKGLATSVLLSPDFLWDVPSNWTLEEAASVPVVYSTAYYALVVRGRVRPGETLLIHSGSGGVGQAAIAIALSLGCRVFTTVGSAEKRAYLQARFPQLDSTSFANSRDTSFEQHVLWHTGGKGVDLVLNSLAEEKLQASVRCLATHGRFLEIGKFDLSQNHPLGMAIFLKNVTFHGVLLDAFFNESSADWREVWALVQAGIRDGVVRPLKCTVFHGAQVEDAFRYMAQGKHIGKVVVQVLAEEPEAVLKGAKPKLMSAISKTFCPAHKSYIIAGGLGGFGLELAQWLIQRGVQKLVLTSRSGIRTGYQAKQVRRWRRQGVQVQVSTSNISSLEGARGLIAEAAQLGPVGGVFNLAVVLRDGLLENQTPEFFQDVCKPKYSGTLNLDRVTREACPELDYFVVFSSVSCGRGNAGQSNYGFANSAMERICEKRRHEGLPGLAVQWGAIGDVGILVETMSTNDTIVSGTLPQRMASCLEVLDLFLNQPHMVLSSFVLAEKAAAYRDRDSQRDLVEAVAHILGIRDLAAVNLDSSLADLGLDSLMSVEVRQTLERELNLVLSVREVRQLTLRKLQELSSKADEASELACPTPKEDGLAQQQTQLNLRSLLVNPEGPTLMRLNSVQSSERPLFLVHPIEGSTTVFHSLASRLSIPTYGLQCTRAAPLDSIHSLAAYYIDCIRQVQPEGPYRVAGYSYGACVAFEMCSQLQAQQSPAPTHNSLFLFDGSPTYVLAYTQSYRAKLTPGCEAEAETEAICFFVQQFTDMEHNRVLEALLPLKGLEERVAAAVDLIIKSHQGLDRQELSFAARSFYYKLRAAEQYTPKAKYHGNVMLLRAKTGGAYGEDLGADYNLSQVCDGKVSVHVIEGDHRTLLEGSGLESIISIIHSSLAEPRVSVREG

As to `O=C(Nc1ccccc1-c1ccc(Cl)cc1)c1cccnc1Cl`, the AC50 in [1] was 13.1 µM (active); in test [9] it was 52.5 µM (active); in [17] it was 0.921 µM (active). Besides, the compound was classed as inactive in test [2], in test [3], in test [4], in test [5], in test [6] and in test [7]. The call in test [8], in test [10], in test [11], in test [12], in test [13] and in test [14] was inactive. For the same compound, the call in [15], in test [16] and in test [18] was inactive.
With `CC1(C)C(C=C(Cl)Cl)C1C(=O)OC(C#N)c1cccc(Oc2ccccc2)c1` (configuration not stated), the compound was classed as inactive in [1], in test [2], in [3], in [4], in [5] and in test [6]. Moreover, the compound was called inactive in [7], in test [8], in test [11], in [12], in test [13] and in [15]. Moreover, the compound was classed as inactive in test [16], in test [17] and in [19]. Further, the values for the AC50 in [9], in test [14] and in test [18] were 28.8 µM (active), 50 µM (active) and 10.8 µM (active), respectively.
Take `CNC(=O)Oc1cccc2ccccc12`: the compound was called inactive in test [1], in test [2], in [3], in test [5], in [6] and in [7]. The outcome in [9], in test [10], in [12], in test [13], in test [15] and in [16] was inactive. Also, the result in [17] and in [18] was inactive. For the same compound, in test [4], the AC50 was 0.0193 µM (active).
As to `O=C1C2CC=CCC2C(=O)N1SC(Cl)(Cl)Cl` (configuration not stated), the result in [1], in test [2], in [4], in test [5], in test [6] and in test [7] was inactive. Also, the call in test [10], in [12], in test [13], in [16], in test [19] and in [18] was inactive. Also, the AC50 in test [3] is 70.9 µM (active); in test [9], 38.8 µM (active); in test [11] it was 77.1 µM (active); in test [17], 57.6 µM (active).
